Among the data in PubChem BioAssay are z-score values, retold here.

Activity calls are given as the source filed them.

A short description of assay [1]: compound effects on lung adenocarcinoma cell viability – A549, calcein-AM fluorescence, 48 h, basal, profiling panel (AID 1162). The conditions noted are these: higher = more signal.
Assay [2] in a line: compound effects on differentiated 3T3-L1 adipocyte viability – cell-based, 3T3-L1 adipocytes, calcein-AM fluorescence, 48 h, basal, profiling panel (AID 1163). The conditions noted are these: 3T3-L1 adipocytes viability, higher = more signal.
Assay [3] is described as follows: compound effects on hepatocellular carcinoma cell viability – HepG2, calcein-AM fluorescence, 48 h, basal, profiling panel (AID 1164). The conditions noted are these: higher = more signal.
Assay [4] is described as follows: compound effects on multiple myeloma cell viability – MM1S, calcein-AM fluorescence, 48 h, basal, profiling panel (AID 1165). Conditions: higher = more signal.
Assay [5] in a line: calcein-AM signal in unstimulated myeloma cells – cell-based, calcein-AM fluorescence, 48 h, PK04 Diversity Set, profiling panel (AID 1166).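 Note: cells grown under basal conditions without added stimulus.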 Conditions: RPMI8226 myeloma viability, higher = more signal.
A short description of assay [6]: JC-1 mitochondrial signal, unstimulated HepG2 cells – cell-based, JC-1 fluorescence, 24 h, 100 nL compound, profiling panel (AID 1167). The conditions noted are these: HepG2 mitochondrial potential, higher = more signal.
Assay [7] in a line: JC-1 mitochondrial signal, unstimulated adipocytes – cell-based, JC-1 fluorescence, 3T3-L1 adipocytes, 24 h, 100 nL compound, profiling panel (AID 1168). Conditions: JC-1 mitochondrial fluorescence, higher = more signal, called active from +8 up or from −8 down.
Assay [8] is described as follows: JC-1 mitochondrial signal, unstimulated myeloma cells – cell-based, JC-1 fluorescence, RPMI8226, 24 h, 100 nL compound, profiling panel (AID 1169). The conditions noted are these: JC-1 mitochondrial potential fluorescence, higher = more signal.
A short description of assay [9]: JC-1 mitochondrial signal, unstimulated MM1S myeloma – cell-based, JC-1 fluorescence, 24 h, 100 nL compound, profiling panel (AID 1170). The conditions noted are these: MM1S mitochondrial potential, higher = more signal.
The nature of assay [10]: resazurin metabolic signal in A549 cells – cell-based, resazurin fluorescence, 24 h, PK04 Diversity Set, profiling panel (AID 1171). Conditions: A549 viability, higher = more signal, called active from +8 up or from −8 down. On the technique in general: Alamar Blue is a resazurin reagent that responds to reducing activity.
Note: test concentration not given here.

On to `CC(C)C[C@@H]1NC(=O)[C@@H]2C[C@H](C(=O)NCc3ccc(F)cc3)[C@H](c3ccc(O)cc3)N2C1=O`, for which the z-score in [1] was 0.0054; in assay [2], 0.305; in [3] it was -1.03; in [4] it was -0.199; in assay [5] it was -0.214; in assay [6], 1.07. For the same molecule, the z-score in [7] was 0.0421 (inactive); in assay [8], 0.182; in assay [9], 0.593; in [10], 0.149 (inactive).

Turning to `C[C@]12C(=O)N(CCCCCO)[C@@H]3C(=O)N(c4ccc(Cl)cc4)CC=CC31O[C@@H]1/C=C\CCCOC(=O)C12` (stereo not given in full), the z-score is -0.237 in assay [1]; 0.282 in assay [2]; 0.209 in assay [3]; 0.355 in assay [4]; -0.376 in [5]; -0.259 in [6]. The z-score in assay [7] was -0.175 (inactive); in [8], 0.109; in assay [9], -0.0571; in assay [10], -0.663 (inactive).

Take `CO[C@H]1O[C@H](CO)[C@@H](OC(=O)Nc2cccc(F)c2)[C@H](OC(=O)Nc2ccc3c(c2)OCO3)[C@H]1OC(=O)Nc1ccc2c(c1)OCO2`: the z-score in assay [1] is -0.598; in assay [2], 0.424; in assay [3], -1.86; in assay [4], -1.17; in assay [5] it was -2.11; in assay [6], -0.216. Moreover, the z-score in [7] was 0.712 (inactive); in assay [8] it was -0.313; in assay [9], -0.0179; in assay [10], -1.14 (inactive).

For the molecule `COCCOC(=O)N1C(=O)[C@@]2(c3cc(C#CCNC(N)=O)ccc31)[C@H](C(N)=O)[C@H]1C(=O)O[C@H](c3ccccc3)[C@H](c3ccccc3)N1[C@@H]2c1ccc(OCCO)cc1`, the z-score in assay [1] is -0.304; in [2], -0.867; in assay [3], -0.392; in assay [4], -0.905; in assay [5] it was 0.66; in assay [6], -2.81. Further, the z-score in assay [7] is 0.441 (inactive); in assay [8], -0.634; in assay [9], -0.602; in assay [10], 0.452 (inactive).

For `COc1ccc([Si](C)(C)[C@@H]2[C@@H](CC(=O)N3Cc4ccccc4C[C@H]3CO)O[C@]3(C(=O)N(Cc4cccc(N5CCCCC5=O)c4)c4ccccc43)[C@H]2C)cc1`, the z-score in assay [1] was -0.824; in assay [2], 1.85; in assay [3] it was -1.27; in assay [4], -1.55; in assay [5], -3.36; in [6], -0.157. For the same molecule, the z-score in assay [7] was 0.472 (inactive); in assay [8], -0.901; in assay [9], -0.398; in assay [10] it was -2.68 (inactive).

With `COCCCNC(=O)[C@@]1(C)c2ccccc2C(=O)N(c2ccc(C)cn2)[C@H]1c1ccc(CO)cc1`, the z-score in assay [1] is -0.255; in assay [2], -1.13; in assay [3], -0.956; in [4], -0.0048; in [5] it was -0.857; in assay [6], -0.587. Further, the z-score in [7] is 0.285 (inactive); in assay [8], 0.054; in assay [9], -0.295; in assay [10], 0.999 (inactive).

Take `CCCC[C@H]1OB(O)C[C@H]2C1=C(COc1ccccc1)Cn1c(=O)n(-c3ccccc3)c(=O)n12`: the z-score in assay [1] was -0.428; in assay [2], 0.75; in assay [3] it was -0.561; in assay [4], -0.206; in [5], -1.28; in assay [6] it was -2.12. Also, the z-score was 0.16 (inactive) in assay [7], 0.268 in assay [8], -0.958 in assay [9] and -0.412 (inactive) in assay [10].

With `COc1ccc(C#Cc2ccc3c(c2)[C@]2(C(=O)N3)[C@H](c3ccc(OCCO)cc3)N3[C@H](c4ccccc4)[C@H](c4ccccc4)OC(=O)[C@H]3[C@@H]2C(=O)N2CCN(c3ncccn3)CC2)cc1`, the z-score in assay [1] is -0.446; in [2], 1.15; in assay [3], -0.646; in assay [4], 0.496; in assay [5] it was -0.106; in [6] it was -0.851. In addition, the z-score in assay [7] was 4.27 (inactive); in assay [8], -0.507; in assay [9], -0.816; in assay [10], 1.32 (inactive).

With `COC(=O)[C@@]1(Cc2ccccc2N=[N+]=[N-])N=C(c2ccc(OCCCO)cc2)O[C@H]1c1ccccc1`, the z-score was -2.99 in assay [1]; -0.421 in [2]; -5.47 in assay [3]; -3.58 in [4]; -3.93 in [5]; -3.13 in assay [6]. In addition, the z-score was -0.138 (inactive) in assay [7], -1.06 in assay [8], -2.9 in [9] and -2.88 (inactive) in assay [10].

For `COCCOC(=O)N1C(=O)[C@@]2(c3cc(C#CC4(O)CCCCCC4)ccc31)[C@H](C(=O)N1CCc3cc(OC)c(OC)cc3C1)[C@H]1C(=O)O[C@H](c3ccccc3)[C@H](c3ccccc3)N1[C@@H]2c1ccccc1OCCO`, the z-score is 0.863 in assay [1]; 1.59 in assay [2]; 0.898 in assay [3]; -0.401 in assay [4]; -1.47 in assay [5]; 0.782 in [6]. Moreover, the z-score in assay [7] is 1.29 (inactive); in assay [8] it was -0.477; in [9], -0.952; in assay [10] it was 0.993 (inactive).

As to `C=CC[C@]1(C(=O)N2CCOCC2)N=C(c2ccc(OCCCO)cc2)O[C@H]1c1ccccc1CN=[N+]=[N-]`, the z-score in assay [1] is 0.762; in [2], 0.399; in [3] it was 1.65; in [4], -0.0728; in assay [5] it was -1.62; in [6], 1.48. The z-score in assay [7] was 0.114 (inactive); in [8], -0.977; in assay [9], -0.508; in [10], -0.119 (inactive).
